In publication PMC11006913 one finds binding signal data, which are given here for 22 sequences.

Holding throughout (experiment): PBM; 200 nM protein, PBS
Common to all, as to conditions: dsDNA, one strand shown

The target in assay [1] is HOXB4 (Homo sapiens, UniProt P17483 148-234).
The target of assay [2] is HOXB4 (Homo sapiens, UniProt P17483 148-234, V174I).
Assay [3] has as its target ALX1 (Homo sapiens, UniProt Q15699 118-204, L144V).
Assay [4] has as its target ALX1 (Homo sapiens, UniProt Q15699 118-204, L144R).
For assay [5], the target named is ALX1 (Homo sapiens, UniProt Q15699 118-204).
Chain of ALX1 (Homo sapiens, UniProt Q15699 118-204) (Q15699 118-204): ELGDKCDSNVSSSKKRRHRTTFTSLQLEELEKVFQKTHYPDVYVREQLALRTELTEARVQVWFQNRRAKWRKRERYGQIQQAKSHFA
The target of assay [6] is VAX1 (Homo sapiens, UniProt Q5SQQ9 86-172).
Chain of VAX1 (Homo sapiens, UniProt Q5SQQ9 86-172) (Q5SQQ9 86-172): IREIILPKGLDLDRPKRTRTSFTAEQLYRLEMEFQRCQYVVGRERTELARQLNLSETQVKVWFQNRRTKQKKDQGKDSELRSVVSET
The target in assay [7] is VAX1 (Homo sapiens, UniProt Q5SQQ9 86-172, T142I).
Chain of VAX1 (Homo sapiens, UniProt Q5SQQ9 86-172, T142I) (Q5SQQ9 86-172 T142I): as the sequence (Q5SQQ9 86-172) above, with T57I counted along it
For assay [8], the target named is VAX1 (Homo sapiens, UniProt Q5SQQ9 86-172, K157R).
Chain of VAX1 (Homo sapiens, UniProt Q5SQQ9 86-172, K157R) (Q5SQQ9 86-172 K157R): as the sequence (Q5SQQ9 86-172) above, with K72R counted along it
For assay [9], the target named is ALX3 (Homo sapiens, UniProt O95076 139-225, N203Q).
Chain of ALX3 (Homo sapiens, UniProt O95076 139-225, N203Q) (O95076 139-225 N203Q): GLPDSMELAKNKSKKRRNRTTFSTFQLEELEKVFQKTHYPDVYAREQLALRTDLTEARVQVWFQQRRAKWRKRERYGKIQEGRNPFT
Assay [10] addresses ALX3 (Homo sapiens, UniProt O95076 139-225).
For assay [11], the target named is ALX3 (Homo sapiens, UniProt O95076 139-225, L168Q).
Chain of ALX3 (Homo sapiens, UniProt O95076 139-225, L168Q) (O95076 139-225 L168Q): as the sequence (O95076 139-225 N203Q) above, with L30Q, Q65N counted along it
The target in assay [12] is ALX3 (Homo sapiens, UniProt O95076 139-225, L168V).
Chain of ALX3 (Homo sapiens, UniProt O95076 139-225, L168V) (O95076 139-225 L168V): as the sequence (O95076 139-225 N203Q) above, with L30V, Q65N counted along it
Assay [13] concerns the target ALX3 (Homo sapiens, UniProt O95076 139-225, N203S).
In assay [14] the target is HOXD13 (Homo sapiens, UniProt P35453 263-343, T313R).
Chain of HOXD13 (Homo sapiens, UniProt P35453 263-343, T313R) (P35453 263-343 T313R): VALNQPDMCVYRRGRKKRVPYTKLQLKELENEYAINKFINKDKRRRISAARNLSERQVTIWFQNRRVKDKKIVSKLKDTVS
In assay [15] the target is HOXD13 (Homo sapiens, UniProt P35453 263-343).
Chain of HOXD13 (Homo sapiens, UniProt P35453 263-343) (P35453 263-343): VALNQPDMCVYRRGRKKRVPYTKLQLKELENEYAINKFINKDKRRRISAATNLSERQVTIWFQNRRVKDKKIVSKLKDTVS
The target of assay [16] is HOXD13 (Homo sapiens, UniProt P35453 263-343, T313A).
Chain of HOXD13 (Homo sapiens, UniProt P35453 263-343, T313A) (P35453 263-343 T313A): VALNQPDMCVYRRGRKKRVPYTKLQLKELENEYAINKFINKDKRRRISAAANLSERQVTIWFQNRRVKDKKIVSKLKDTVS

Chain of HOXB4 (Homo sapiens, UniProt P17483 148-234) (P17483 148-234): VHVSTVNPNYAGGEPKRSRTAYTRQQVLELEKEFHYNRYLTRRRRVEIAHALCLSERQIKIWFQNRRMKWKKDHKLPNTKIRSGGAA
Chain of HOXB4 (Homo sapiens, UniProt P17483 148-234, V174I) (P17483 148-234 V174I): as the sequence (P17483 148-234) above, with V27I counted along it
Chain of ALX1 (Homo sapiens, UniProt Q15699 118-204, L144R) (Q15699 118-204 L144R): as the sequence (Q15699 118-204) above, with L27R counted along it
Chain of ALX1 (Homo sapiens, UniProt Q15699 118-204, L144V) (Q15699 118-204 L144V): as the sequence (Q15699 118-204) above, with L27V counted along it
Chain of ALX3 (Homo sapiens, UniProt O95076 139-225, N203S) (O95076 139-225 N203S): as the sequence (O95076 139-225 N203Q) above, with Q65S counted along it
Chain of ALX3 (Homo sapiens, UniProt O95076 139-225) (O95076 139-225): as the sequence (O95076 139-225 N203Q) above, with Q65N counted along it

CGGGATGC: the binding signal was 7.47 upbm affinity estimate (log intensity, higher = more binding, comparable within an allelic series) in assay [1]; 7.57 upbm affinity estimate (log intensity, higher = more binding, comparable within an allelic series) in assay [2]; 6.54 upbm affinity estimate (log intensity, higher = more binding, comparable within an allelic series) in [3]; 6.46 upbm affinity estimate (log intensity, higher = more binding, comparable within an allelic series) in assay [4]; 6.51 upbm affinity estimate (log intensity, higher = more binding, comparable within an allelic series) in assay [5].

Turning to ACGTAGCA, the binding signal is 7.63 upbm affinity estimate (log intensity, higher = more binding, comparable within an allelic series) in assay [1] and 7.7 upbm affinity estimate (log intensity, higher = more binding, comparable within an allelic series) in assay [2].

With GGCTAATA, the binding signal is 11.6 upbm affinity estimate (log intensity, higher = more binding, comparable within an allelic series) in assay [1] and 11.9 upbm affinity estimate (log intensity, higher = more binding, comparable within an allelic series) in assay [2].

Turning to CCGTTATC, the binding signal was 9.78 upbm affinity estimate (log intensity, higher = more binding, comparable within an allelic series) in [1] and 9.74 upbm affinity estimate (log intensity, higher = more binding, comparable within an allelic series) in assay [2].

On to CCAGTTGC, for which the binding signal in assay [1] was 7.75 upbm affinity estimate (log intensity, higher = more binding, comparable within an allelic series); in assay [2], 7.61 upbm affinity estimate (log intensity, higher = more binding, comparable within an allelic series).

As for AATGTACC, the binding signal is 10.2 upbm affinity estimate (log intensity, higher = more binding, comparable within an allelic series) in assay [1] and 10.3 upbm affinity estimate (log intensity, higher = more binding, comparable within an allelic series) in [2].

Take CTACCGCC: the binding signal is 7.59 upbm affinity estimate (log intensity, higher = more binding, comparable within an allelic series) in [1] and 7.48 upbm affinity estimate (log intensity, higher = more binding, comparable within an allelic series) in assay [2].

On to CAGCGGAC, for which the binding signal is 7.6 upbm affinity estimate (log intensity, higher = more binding, comparable within an allelic series) in [1] and 7.43 upbm affinity estimate (log intensity, higher = more binding, comparable within an allelic series) in [2].

With CGGGAAAG, the binding signal is 7.44 upbm affinity estimate (log intensity, higher = more binding, comparable within an allelic series) in [1]; 7.56 upbm affinity estimate (log intensity, higher = more binding, comparable within an allelic series) in assay [2]; 6.35 upbm affinity estimate (log intensity, higher = more binding, comparable within an allelic series) in assay [3]; 6.49 upbm affinity estimate (log intensity, higher = more binding, comparable within an allelic series) in assay [4]; 7.08 upbm affinity estimate (log intensity, higher = more binding, comparable within an allelic series) in assay [6]; 7.2 upbm affinity estimate (log intensity, higher = more binding, comparable within an allelic series) in assay [7]. The binding signal in assay [5] is 6.44 upbm affinity estimate (log intensity, higher = more binding, comparable within an allelic series); in [8], 7.08 upbm affinity estimate (log intensity, higher = more binding, comparable within an allelic series).

Take CATTTGCG: the binding signal in assay [1] was 10.6 upbm affinity estimate (log intensity, higher = more binding, comparable within an allelic series); in assay [2], 10.8 upbm affinity estimate (log intensity, higher = more binding, comparable within an allelic series).

Consider CCTGTCCC, for which the binding signal in assay [1] is 7.61 upbm affinity estimate (log intensity, higher = more binding, comparable within an allelic series); in [2], 7.76 upbm affinity estimate (log intensity, higher = more binding, comparable within an allelic series).

Take GCTGGCGA: the binding signal in assay [1] is 7.41 upbm affinity estimate (log intensity, higher = more binding, comparable within an allelic series); in [2], 7.45 upbm affinity estimate (log intensity, higher = more binding, comparable within an allelic series).

On to CTGGGGGA, for which the binding signal was 7.75 upbm affinity estimate (log intensity, higher = more binding, comparable within an allelic series) in assay [1]; 7.53 upbm affinity estimate (log intensity, higher = more binding, comparable within an allelic series) in [2]; 7.77 upbm affinity estimate (log intensity, higher = more binding, comparable within an allelic series) in assay [9]; 7.77 upbm affinity estimate (log intensity, higher = more binding, comparable within an allelic series) in assay [10]; 7.72 upbm affinity estimate (log intensity, higher = more binding, comparable within an allelic series) in assay [11]; 7.67 upbm affinity estimate (log intensity, higher = more binding, comparable within an allelic series) in assay [12]. The binding signal in assay [13] is 7.72 upbm affinity estimate (log intensity, higher = more binding, comparable within an allelic series).

For AAATGTTA, the binding signal is 10.3 upbm affinity estimate (log intensity, higher = more binding, comparable within an allelic series) in assay [1] and 10.4 upbm affinity estimate (log intensity, higher = more binding, comparable within an allelic series) in assay [2].

With CCCGTGCG, the binding signal in assay [1] was 7.96 upbm affinity estimate (log intensity, higher = more binding, comparable within an allelic series); in assay [2], 7.88 upbm affinity estimate (log intensity, higher = more binding, comparable within an allelic series).

In the case of CAACAGAG, the binding signal in assay [1] was 7.94 upbm affinity estimate (log intensity, higher = more binding, comparable within an allelic series); in assay [2], 7.66 upbm affinity estimate (log intensity, higher = more binding, comparable within an allelic series).

In the case of ATGAGTTA, the binding signal in assay [1] was 10.4 upbm affinity estimate (log intensity, higher = more binding, comparable within an allelic series); in assay [2], 10.6 upbm affinity estimate (log intensity, higher = more binding, comparable within an allelic series).

On to CGAATCTC, for which the binding signal was 7.71 upbm affinity estimate (log intensity, higher = more binding, comparable within an allelic series) in [1] and 7.74 upbm affinity estimate (log intensity, higher = more binding, comparable within an allelic series) in assay [2].

As for AGGTCCAC, the binding signal in assay [1] is 7.8 upbm affinity estimate (log intensity, higher = more binding, comparable within an allelic series); in assay [2] it was 7.65 upbm affinity estimate (log intensity, higher = more binding, comparable within an allelic series).

CTCCCGGC: the binding signal in assay [1] was 7.38 upbm affinity estimate (log intensity, higher = more binding, comparable within an allelic series); in assay [2], 7.56 upbm affinity estimate (log intensity, higher = more binding, comparable within an allelic series); in assay [9], 7.65 upbm affinity estimate (log intensity, higher = more binding, comparable within an allelic series); in [14], 9.46 upbm affinity estimate (log intensity, higher = more binding, comparable within an allelic series); in assay [15], 9.39 upbm affinity estimate (log intensity, higher = more binding, comparable within an allelic series); in assay [10], 7.57 upbm affinity estimate (log intensity, higher = more binding, comparable within an allelic series). Moreover, the binding signal is 7.75 upbm affinity estimate (log intensity, higher = more binding, comparable within an allelic series) in [11]; 9.4 upbm affinity estimate (log intensity, higher = more binding, comparable within an allelic series) in [16]; 7.74 upbm affinity estimate (log intensity, higher = more binding, comparable within an allelic series) in assay [12]; 7.67 upbm affinity estimate (log intensity, higher = more binding, comparable within an allelic series) in [13].

On to CTAGGCAG, for which the binding signal in [1] was 8.13 upbm affinity estimate (log intensity, higher = more binding, comparable within an allelic series); in [2], 7.88 upbm affinity estimate (log intensity, higher = more binding, comparable within an allelic series).

Turning to AATGGTCA, the binding signal in [1] is 10.4 upbm affinity estimate (log intensity, higher = more binding, comparable within an allelic series); in assay [2], 10.5 upbm affinity estimate (log intensity, higher = more binding, comparable within an allelic series).
